Laboratory results published in PubChem BioAssay (Tox21).
Results filed as inconclusive are left out. Where a call stands in place of a potency, no number is given. More than one record can exist for a structure, and the calls need not agree. The source made the active and inactive calls. Unless noted, calls come from the whole dose curve; as a rule, active = well fitted curve in the direction sought with a large enough effect in the repeat runs; inconclusive = weak or mixed curves; inactive = no such curve, though single readings can be large; an effect the other way counts as inactive or inconclusive.

Tests used:
[1] = biological target: Estrogen receptor (Homo sapiens) (UniProt P03372); experiment: qHTS assay to identify small molecule antagonists of the estrogen receptor alpha (ER-alpha) signaling pathway using the BG1 cell line in the presence of 0.1 nM 17-beta-estradiol (AID 1259244); note: nearly all actives have a fitted effect of over 50% in size
Estrogen receptor (Homo sapiens), sequence (P03372 whole entry, looked up): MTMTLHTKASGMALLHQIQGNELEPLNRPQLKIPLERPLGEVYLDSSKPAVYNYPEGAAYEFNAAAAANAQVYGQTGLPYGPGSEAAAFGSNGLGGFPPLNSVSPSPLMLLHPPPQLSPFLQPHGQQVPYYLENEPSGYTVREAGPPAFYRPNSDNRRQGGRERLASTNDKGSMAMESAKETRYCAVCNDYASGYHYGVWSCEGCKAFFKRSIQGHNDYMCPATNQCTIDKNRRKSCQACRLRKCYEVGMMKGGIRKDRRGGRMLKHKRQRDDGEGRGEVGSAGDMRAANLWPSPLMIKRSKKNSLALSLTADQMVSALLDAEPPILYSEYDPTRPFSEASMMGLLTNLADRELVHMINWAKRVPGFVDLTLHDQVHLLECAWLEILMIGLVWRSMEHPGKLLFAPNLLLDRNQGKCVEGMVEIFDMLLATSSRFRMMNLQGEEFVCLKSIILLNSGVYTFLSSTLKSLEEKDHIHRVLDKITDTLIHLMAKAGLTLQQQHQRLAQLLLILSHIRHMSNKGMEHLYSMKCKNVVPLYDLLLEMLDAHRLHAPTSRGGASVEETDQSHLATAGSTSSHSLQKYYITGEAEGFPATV
Outline: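 VM7Luc4E2 cells (endogenous full-length ER-alpha, 4×ERE-luciferase), kept 5 days in phenol red-free, charcoal-stripped FBS medium; 4,000 cells/well. Compounds added with 0.1 nM (final) 17beta-estradiol, 22 hr at 37C; luminescence read with ONE-Glo after 30 min.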

[2] = qHTS assay to identify small molecule HDAC inhibitors (AID 1259364); note: top concentration of the series differs between compounds; nearly all actives have a fitted effect of over 45% in size
Outline: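 Wild-type HCT-116 cells, plated overnight at 37 C, exposed to compounds 2 hr at 37 C; luminogenic HDAC-Glo substrate then added 30 min at room temperature. Luminescence reports relative endogenous class I/II HDAC activity.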

[3] = qHTS assay to identify small molecule HDAC inhibitors - cell viability counter screen (AID 1259365); note: series mostly up to about 92 µM; nearly all actives have a fitted effect of over 50% in size
Outline: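 Following a 2hr exposure of overnight-plated wild-type HCT-116 cells to DMSO-delivered compounds, CellTiter-Glo was added and luminescence recorded after 30min at room temperature.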

[4] = qHTS assay to identify small molecule agonists of the sonic hedgehog signaling (Shh) pathway - cell viability counter screen (AID 1259366); note: nearly all actives have a fitted effect of over 50% in size; note: potency is the fitted concentration of half-maximal effect
Outline: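 After a 4hr attachment at 37C, NIH/3T3 cells bearing an integrated Gli1-driven luciferase reporter were dosed with compounds. Treatment lasted 24hr, with the final hour including CellTiter-Fluor for a fluorescence viability measurement.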

[5] = qHTS assay to identify small molecule antagonists of the sonic hedgehog signaling (Shh) pathway - cell viability counter screen (AID 1259367); note: nearly all actives have a fitted effect of over 55% in size; note: potency is the fitted concentration of half-maximal effect
Outline: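 NIH/3T3-derived Gli1-Luc reporter cells, 2,000/well, plated 4 hr before compound addition, then stimulated with conditioned medium for 24 hr at 37C. Viability measured in the same wells by CellTiter-Fluor fluorescence, reagent added at 23 hr for 1 hr.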

[6] = qHTS assay to identify small molecule antagonists of the sonic hedgehog signaling (Shh) pathway (AID 1259369; calls by dose curve; note: nearly all actives have a fitted effect of over 45% in size; note: potency is the fitted concentration of half-maximal effect)
Outline: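 NIH/3T3-derived Gli1-Luc reporter cells plated 4 h, dosed with compound, then stimulated with conditioned medium for 24 h at 37 C. Firefly luciferase luminescence read after 30 min with detection reagent at room temperature.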

[7] = biological target: Estrogen receptor beta (Homo sapiens) (UniProt Q92731); experiment: qHTS assay to identify small molecule agonists of the estrogen receptor beta (ER-beta) signaling pathway (AID 1259377; active = well fitted activation curve with a large enough effect in the signal ratio in the repeat runs, not every such curve was filed as active; the % refers to the signal ratio)
Estrogen receptor beta (Homo sapiens), sequence (Q92731 whole entry, looked up): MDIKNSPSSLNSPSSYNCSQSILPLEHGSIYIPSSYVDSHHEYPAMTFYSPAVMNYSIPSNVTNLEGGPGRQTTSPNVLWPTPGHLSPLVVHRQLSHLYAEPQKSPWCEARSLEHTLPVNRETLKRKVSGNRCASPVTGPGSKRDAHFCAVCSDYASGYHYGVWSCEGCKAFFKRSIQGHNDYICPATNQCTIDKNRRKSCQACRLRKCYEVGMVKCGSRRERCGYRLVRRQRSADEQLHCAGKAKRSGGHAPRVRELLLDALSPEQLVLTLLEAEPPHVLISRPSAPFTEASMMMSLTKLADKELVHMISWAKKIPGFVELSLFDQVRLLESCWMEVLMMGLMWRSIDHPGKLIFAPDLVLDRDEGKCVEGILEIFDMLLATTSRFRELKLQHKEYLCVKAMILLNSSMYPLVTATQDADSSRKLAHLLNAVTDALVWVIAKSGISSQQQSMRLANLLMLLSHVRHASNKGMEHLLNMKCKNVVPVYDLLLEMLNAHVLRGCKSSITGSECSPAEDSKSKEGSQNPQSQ
Outline: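 In HEK293T cells bearing a UAS-beta-lactamase reporter under ER-beta control, DMSO-delivered compounds were incubated for 16 hr at 37C. Activity was detected as fluorescence 2 hours after LiveBLAzer B/G FRET substrate addition.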

[8] = biological target: Estrogen receptor beta (Homo sapiens) (UniProt Q92731); experiment: qHTS assay to identify small molecule antagonists of the estrogen receptor beta (ER-beta) signaling pathway (AID 1259378; active = well fitted inhibition curve with a large enough effect in the signal ratio in the repeat runs, not every such curve was filed as active; the % refers to the signal ratio)
Outline: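 ER-beta-UAS-bla HEK293T cells in 2% charcoal-stripped FBS medium treated with compound plus 1nM final 17-beta-estradiol for 16 hr at 37C. Beta-lactamase reporter read by FRET substrate fluorescence after 2 hours at room temperature.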

[9] = qHTS assay to identify small molecule agonists of the androgen receptor (AR) signaling pathway in the presence of an antagonist - cell viability counter screen (AID 1259379);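 note: MDA-kb2 human breast cancer cells carrying an MMTV luciferase reporter; series mostly up to about 92 µM; nearly all actives have a fitted effect of over 25% in size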
Outline: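 MDA-kb2 cells (MMTV-luciferase, AR/GR), 3,000/well, 5 h attachment, then 3.0 µM nilutamide (final) and compounds at 15 concentrations. Viability by CellTiter-Fluor fluorescence after 16 h at 37 °C, 0% CO2, in the reporter wells.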

[10] = qHTS assay to identify small molecule antagonists of the estrogen receptor beta (ER-beta) signaling pathway - cell viability counter screen (AID 1259382); note: series mostly up to about 92 µM; nearly all actives have a fitted effect of over 55% in size
Outline: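 ER-beta-UAS-bla HEK293T cells in 2% charcoal-stripped FBS medium, treated with compound plus 1 nM 17-beta-estradiol for 16 h at 37C. Viability read by CellTiter-Glo luminescence after 30 min at room temperature in the same wells.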

[11] = biological target: Estrogen receptor (Homo sapiens) (UniProt P03372); experiment: qHTS assay to identify small molecule agonists of the estrogen receptor alpha (ER-alpha) signaling pathway in the presence of an antagonist (AID 1259383; calls by dose curve; note: top concentration of the series differs between compounds; nearly all actives have a fitted effect of over 15% in size)
Outline: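 VM7Luc4E2 cells express endogenous full-length ER-alpha with an ERE-luciferase reporter and were hormone-deprived for 5 days. Compounds at 15 concentrations were added with 10.0nM ICI-182,780 for 22hr at 37C. Luminescence was read with ONE-Glo.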

[12] = qHTS assay to identify small molecule agonists of the estrogen receptor alpha (ER-alpha) signaling pathway in the presence of an antagonist - cell viability counter screen (AID 1259386);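 note: series mostly up to about 92 µM; cells exposed to compounds for 22 h at 37 °C before the viability read; nearly all actives have a fitted effect of over 30% in size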
Outline: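 Cell viability in VM7Luc4E2 cells (endogenous full-length ER-alpha) measured by CellTiter-Fluor fluorescence in the same wells as the luciferase screen. Cells pre-cultured 5 days in charcoal-stripped serum, then treated 22 h with compounds at 15 concentrations plus 10.0nM ICI-182,780.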

[13] = biological target: Progesterone receptor (Homo sapiens) (UniProt P06401); experiment: qHTS assay to identify small molecule agonists of the progesterone receptor (PR) signaling pathway (AID 1346784; calls by dose curve; note: nearly all actives have a fitted effect of over 30% in size)
Progesterone receptor (Homo sapiens), sequence (P06401 whole entry, looked up): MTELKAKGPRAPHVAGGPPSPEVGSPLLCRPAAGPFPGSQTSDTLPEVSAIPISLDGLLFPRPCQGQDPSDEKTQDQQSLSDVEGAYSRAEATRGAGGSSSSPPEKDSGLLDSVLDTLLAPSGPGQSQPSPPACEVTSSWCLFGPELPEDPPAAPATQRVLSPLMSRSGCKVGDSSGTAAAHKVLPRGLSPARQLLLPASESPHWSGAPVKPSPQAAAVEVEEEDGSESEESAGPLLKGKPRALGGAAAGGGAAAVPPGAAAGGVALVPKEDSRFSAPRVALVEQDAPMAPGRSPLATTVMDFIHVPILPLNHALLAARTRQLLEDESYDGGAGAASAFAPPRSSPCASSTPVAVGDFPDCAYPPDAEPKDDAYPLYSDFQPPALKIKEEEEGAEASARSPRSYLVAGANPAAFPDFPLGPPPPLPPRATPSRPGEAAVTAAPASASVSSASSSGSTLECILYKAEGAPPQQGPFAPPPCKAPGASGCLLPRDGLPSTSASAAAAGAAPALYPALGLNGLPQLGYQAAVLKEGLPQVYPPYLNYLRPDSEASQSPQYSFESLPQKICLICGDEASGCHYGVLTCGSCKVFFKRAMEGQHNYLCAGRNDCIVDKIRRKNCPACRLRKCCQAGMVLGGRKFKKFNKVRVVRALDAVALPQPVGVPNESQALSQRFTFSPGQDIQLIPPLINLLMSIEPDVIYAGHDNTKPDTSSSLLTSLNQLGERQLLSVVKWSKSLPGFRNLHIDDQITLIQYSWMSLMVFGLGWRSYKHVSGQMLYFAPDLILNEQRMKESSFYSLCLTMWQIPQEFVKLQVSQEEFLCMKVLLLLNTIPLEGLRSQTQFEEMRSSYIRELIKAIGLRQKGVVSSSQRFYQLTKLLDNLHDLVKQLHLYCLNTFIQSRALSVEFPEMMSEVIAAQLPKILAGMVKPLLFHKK
Outline: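 Using charcoal-stripped serum (2%) to limit endogenous steroids, PR-UAS-bla HEK 293T cells received compounds for 16 hr at 37C after 6 hr plating; beta-lactamase FRET fluorescence was recorded following 2 hr substrate loading at room temperature.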

[14] = qHTS assay to identify small molecule phospholipidosis (PLD) inducers (AID 1259344; active = well fitted curve in the direction sought with a large enough effect; an effect the other way counts as inactive or inconclusive)
Outline: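 HepG2 cells, 900/well, treated with compound plus LipidTOX Red for 24 h at 37 C; amiodarone positive and DMSO negative controls. Fixed with paraformaldehyde/Hoechst, then high-content imaging scored LipidTOX pit count and integrated intensity per well and per cell.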

[15] = qHTS assay to identify small molecule agonists of the estrogen receptor beta (ER-beta) signaling pathway - cell viability counter screen (AID 1259380); note: nearly all actives have a fitted effect of over 30% in size; note: potency is the fitted concentration of half-maximal effect
Outline: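 ER-beta-UAS-bla HEK293T cells in medium with 2% charcoal-stripped FBS, pre-incubated 6 hr, then treated 16 hr at 37C. Cytotoxicity read in the same wells by CellTiter-Glo luminescence after 30 min at room temperature.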

[16] = qHTS assay to identify small molecule agonists or antagonists of the thyroid stimulating hormone receptor (TSHR) signaling pathway - wild type cell line counter screen (AID 1259384; calls by dose curve)
Outline: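 Wild-type Hek293 cells, 800/well, 18 h at 37C, then compound with Ro20-1724 for 30 min RT. cAMP by HTRF (cAMP-d2/anti-cAMP cryptate), 1 h RT, fluorescence read. 15 concentrations, triplicates.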

[17] = biological target: Thyrotropin receptor (Homo sapiens) (UniProt P16473); experiment: qHTS assay to identify small molecule antagonists of the thyroid stimulating hormone receptor (TSHR) signaling pathway (AID 1259385; calls by dose curve; note: nearly all actives have a fitted effect of over 20% in size)
Thyrotropin receptor (Homo sapiens), sequence (P16473 whole entry, looked up): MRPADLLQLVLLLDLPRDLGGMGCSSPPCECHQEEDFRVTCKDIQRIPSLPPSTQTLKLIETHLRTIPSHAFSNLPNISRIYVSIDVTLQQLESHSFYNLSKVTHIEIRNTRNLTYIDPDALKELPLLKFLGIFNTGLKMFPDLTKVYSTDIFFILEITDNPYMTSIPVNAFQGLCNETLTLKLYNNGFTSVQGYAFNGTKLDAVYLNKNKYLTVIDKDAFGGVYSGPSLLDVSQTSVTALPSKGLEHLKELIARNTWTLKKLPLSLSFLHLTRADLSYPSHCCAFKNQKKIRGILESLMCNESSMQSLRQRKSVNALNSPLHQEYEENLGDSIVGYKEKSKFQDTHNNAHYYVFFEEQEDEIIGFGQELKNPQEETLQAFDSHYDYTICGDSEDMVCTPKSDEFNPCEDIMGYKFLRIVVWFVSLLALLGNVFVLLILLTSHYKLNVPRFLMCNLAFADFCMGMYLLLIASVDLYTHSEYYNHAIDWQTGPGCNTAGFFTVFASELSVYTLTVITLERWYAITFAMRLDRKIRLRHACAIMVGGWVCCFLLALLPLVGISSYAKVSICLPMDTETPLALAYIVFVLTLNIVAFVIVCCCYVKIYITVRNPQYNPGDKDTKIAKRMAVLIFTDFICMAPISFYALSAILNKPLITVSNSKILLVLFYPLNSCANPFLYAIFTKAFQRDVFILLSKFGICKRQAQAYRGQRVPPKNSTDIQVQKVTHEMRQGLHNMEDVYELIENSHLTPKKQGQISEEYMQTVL
Outline: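 TSHR-HEK293 cells (800/well) plated 18 h, then compounds with Ro20-1724 and TSH at 1.5 ng/mL final, 30 min at room temperature. cAMP quantified by HTRF (cAMP-d2/anti-cAMP-cryptate, 1 h); 15 concentrations in triplicate.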

[18] = biological target: Progesterone receptor (Homo sapiens) (UniProt P06401); experiment: qHTS assay to identify small molecule antagonists of the progesterone receptor (PR) signaling pathway (AID 1346795; active = well fitted inhibition curve with a large enough effect in the signal ratio in the repeat runs, not every such curve was filed as active; the % refers to the signal ratio)
Outline: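 Inhibition of R5020-induced (1 nM final) beta-lactamase reporter signal in PR-UAS-bla HEK293T cells was scored by FRET fluorescence after overnight (16 hr) compound treatment.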

[19] = qHTS assay to identify small molecule agonists of the sonic hedgehog signaling (Shh) pathway (AID 1259368; calls by dose curve;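 note: NIH/3T3-derived 3T3Gli1-Luc cells carrying a stable Gli1-driven firefly luciferase reporter; series mostly up to about 92 µM; nearly all actives have a fitted effect of over 15% in size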)
Outline: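 NIH/3T3-derived 3T3Gli1-Luc cells with stably integrated Gli1-driven firefly luciferase, 2,000 cells/well, compounds added after 4 hr. Incubated 24 hr at 37C, 5% CO2; luminescence read after 30 min with luciferase reagent at room temperature.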

[20] = biological target: Androgen receptor (Homo sapiens) (UniProt P10275); experiment: qHTS assay to identify small molecule agonists of the androgen receptor (AR) signaling pathway in the presence of an antagonist (AID 1259381; calls by dose curve; note: nearly all actives have a fitted effect of over 15% in size)
Androgen receptor (Homo sapiens), sequence (P10275 whole entry, looked up): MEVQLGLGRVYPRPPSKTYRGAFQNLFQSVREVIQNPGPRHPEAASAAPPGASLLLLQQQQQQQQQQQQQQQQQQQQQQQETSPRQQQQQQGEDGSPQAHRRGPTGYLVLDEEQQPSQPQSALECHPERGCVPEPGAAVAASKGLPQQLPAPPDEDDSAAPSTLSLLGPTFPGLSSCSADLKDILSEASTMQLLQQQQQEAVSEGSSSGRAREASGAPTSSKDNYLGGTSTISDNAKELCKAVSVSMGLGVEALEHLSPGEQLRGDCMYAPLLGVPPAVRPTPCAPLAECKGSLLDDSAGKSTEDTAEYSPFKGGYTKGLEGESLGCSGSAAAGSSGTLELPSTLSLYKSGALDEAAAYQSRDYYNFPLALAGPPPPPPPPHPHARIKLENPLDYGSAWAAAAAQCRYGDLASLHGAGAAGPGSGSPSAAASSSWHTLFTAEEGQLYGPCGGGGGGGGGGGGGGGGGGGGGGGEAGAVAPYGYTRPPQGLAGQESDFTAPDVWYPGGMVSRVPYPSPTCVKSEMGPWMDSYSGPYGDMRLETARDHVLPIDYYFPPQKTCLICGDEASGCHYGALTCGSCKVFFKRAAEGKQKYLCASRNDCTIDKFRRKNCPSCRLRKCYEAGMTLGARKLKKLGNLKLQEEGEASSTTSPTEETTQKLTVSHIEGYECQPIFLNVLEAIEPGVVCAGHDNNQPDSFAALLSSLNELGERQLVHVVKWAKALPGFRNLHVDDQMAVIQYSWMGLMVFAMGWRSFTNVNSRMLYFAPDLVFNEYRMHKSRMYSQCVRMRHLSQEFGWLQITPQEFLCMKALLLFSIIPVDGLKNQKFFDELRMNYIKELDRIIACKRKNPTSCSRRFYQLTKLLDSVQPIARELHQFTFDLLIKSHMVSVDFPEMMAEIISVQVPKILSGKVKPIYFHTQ
Outline: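 MDA-kb2 cells carrying MMTV-luciferase (AR/GR responsive), 3,000 cells/well, co-treated with 3.0 uM nilutamide final. Compounds at 15 concentrations, 16 hr at 37C without CO2. Luciferase luminescence read after 30 min with ONE-Glo.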

Row | Structure (SMILES) | Potency [1] | Potency [2] | outcome [3] | Potency [4] | Potency [5] | Potency [6] | Potency [7] | outcome [8] | outcome [9] | Potency [10] | Potency [11] | outcome [12] | outcome [13] | outcome [14] | Potency [15] | outcome [16] | Potency [17] | Potency [18] | outcome [19] | outcome [20]
1 | CCCCCCCCCl | inactive | inactive | inactive | inactive | inactive | inactive | inactive | inactive | inactive | inactive | inactive | inactive | inactive | – | – | – | – | – | – | –
2 | Nc1ccccc1C(=O)O | inactive | inactive | inactive | inactive | inactive | inactive | inactive | inactive | inactive | inactive | inactive | inactive | inactive | inactive | inactive | inactive | inactive | inactive | – | –
3 | CCCCOC(=O)c1ccccc1C(=O)OCCCC | inactive | inactive | inactive | inactive | inactive | inactive | inactive | inactive | inactive | inactive | inactive | inactive | inactive | – | – | inactive | inactive | – | inactive | –
4 | O=C(NC(=O)c1c(F)cccc1F)Nc1cc(Cl)c(OC(F)(F)C(F)C(F)(F)F)cc1Cl (stereo not drawn) | inactive | inactive | inactive | – | inactive | inactive | inactive | inactive | inactive | inactive | inactive | inactive | inactive | inactive | inactive | inactive | inactive | – | inactive | inactive
5 | O=[N+]([O-])c1ccc([As](=O)(O)O)cc1 | inactive | – | inactive | inactive | inactive | inactive | – | – | inactive | inactive | inactive | inactive | inactive | inactive | inactive | inactive | inactive | inactive | – | –
6 | NCCc1ccc(O)cc1 | inactive | – | inactive | inactive | inactive | inactive | inactive | inactive | inactive | inactive | inactive | inactive | inactive | inactive | 60.6 µM (active) and inactive | inactive | inactive | inactive | inactive | –
7 | [N-]=[N+]=[N-] | inactive | inactive | inactive | inactive | inactive | inactive | – | – | inactive | inactive | inactive | inactive | inactive | – | inactive | inactive | inactive | inactive | inactive | inactive
8 | O=Cc1cccc(Oc2ccccc2)c1 | inactive | inactive | inactive | – | inactive | inactive | inactive | inactive | inactive | inactive | inactive | inactive | inactive | – | inactive | inactive | inactive | inactive | inactive | –
9 | Cc1cccc([N+](=O)[O-])c1 | inactive | inactive | inactive | – | inactive | inactive | – | – | inactive | inactive | inactive | inactive | inactive | – | inactive | inactive | inactive | inactive | inactive | –
10 | ClCCBr | inactive | inactive | inactive | – | inactive | inactive | inactive | inactive | inactive | inactive | inactive | inactive | inactive | – | inactive | inactive | inactive | inactive | – | –
11 | COc1ccc2c3c1O[C@H]1[C@@H](O)C=C[C@H]4[C@@H](C2)N(C)CC[C@@]341 | inactive | – | inactive | 21.3 µM (active) and inactive | 26.9 µM (active) and inactive | 2.69 µM (active) | – | – | inactive | inactive | inactive | inactive | inactive | inactive | – | inactive | inactive | inactive | inactive | –
12 | Clc1ccc(Cl)cc1 | inactive | inactive | inactive | – | inactive | 385 nM (active) and inactive | inactive | inactive | inactive | inactive | inactive | inactive | inactive | inactive | inactive | inactive | inactive | inactive | – | –
13 | C#CCN(C)[C@H](C)Cc1ccccc1 | inactive | inactive | inactive | – | inactive | inactive | inactive | inactive | inactive | inactive | inactive | inactive | inactive | inactive | inactive | inactive | inactive | inactive | – | –
14 | CCCCN(CCCC)SN(C)C(=O)Oc1cccc2c1OC(C)(C)C2 | inactive | inactive | inactive | – | inactive | 31.1 µM (active) and inactive | – | – | inactive | inactive | inactive | inactive | inactive | – | inactive | inactive | – | inactive | inactive | –
15 | Cc1ccc(N)cc1N | inactive | inactive | inactive | inactive | inactive | inactive | inactive | inactive | inactive | inactive | inactive | inactive | inactive | – | inactive | – | inactive | inactive | – | –
16 | CN(C)CCO | inactive | inactive | – | inactive | inactive | inactive | inactive | inactive | inactive | inactive | inactive | inactive | inactive | inactive | – | inactive | inactive | inactive | – | –
17 | CC(C)=C[C@@H]1[C@@H](C(=O)OCc2coc(Cc3ccccc3)c2)C1(C)C | inactive | – | – | – | inactive | – | – | – | inactive | inactive | inactive | inactive | inactive | inactive | – | inactive | – | inactive | – | –
